From PubChem BioAssay (NCATS)
Results filed as inconclusive are left out. Active and inactive are the calls of the source. Calls follow the shape of the dose curve; as a rule, active = well fitted inhibition curve with a large enough effect; inconclusive = small, poorly fitted or top-dose-only effect; inactive = flat fitted curve, though single readings scatter.

What follows are molecules tested on DIV30 (assay: qHTS profiling for inhibitors of Plasmodium falciparum proliferation (AID 504749; also: nearly all actives have a fitted effect of over 60% in size;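 as to activity, negative = inhibition: 0% = DMSO vehicle and full inhibition = artemisinin control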)). Details: P. falciparum in erythrocytes, SYBR Green DNA, 72 h; series mostly up to 28.7 µM; activity, negative = inhibition: at the top concentration.
In short: (§1)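 P. falciparum-infected erythrocytes (0.3% parasitemia, 2.5% hematocrit) incubated with compound 72 h at 37 C, 5% CO2. Parasite DNA detected by SYBR Green after lysis, overnight at room temperature; normalised to 0.29 uM artemisinin and DMSO.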
Potency is read from the fitted curve at half-maximal effect.

SMILES | activity, negative = inhibition | Potency
CCCCC(CC)COS(=O)(=O)O (stereo not given) | -1.89% (inactive) | –
CC1(O)CCC(C(C)(C)O)CC1 (stereo not given) | -1.61% (inactive) | –
CCCCCCOC(=O)c1cccnc1 | -9.24% (inactive) | –
FC(F)(F)COCC(F)(F)F | -1.28% (inactive) | –
CCCCCCCCCCCC(=O)N(CCO)CCO | 2.97% (inactive) | –
O=P(O)(O)OC[C@H]1O[C@](O)(COP(=O)(O)O)[C@@H](O)[C@@H]1O | -5.21% (inactive) | –
COc1cc(S(C)=O)ccc1-c1nc2ncccc2[nH]1 (stereo not given) | -1.44% (inactive) | –
O=c1[nH]c(=O)n([C@H]2C[C@H](O)[C@@H](CO)O2)cc1/C=C/Br | -1.97% (inactive) | –
CC(=O)[C@H]1CC[C@H]2[C@@H]3C=CC4=CC(=O)CC[C@@]4(C)[C@H]3CC[C@]12C | -1.89% [at 12.8 µM] (inactive) | –
NC(N)=O | 2.8% (inactive) | –
CCC(C(=O)NC(N)=O)c1ccccc1 (stereo not given) | 6.92% (inactive) | –
CC(CCc1ccc(O)cc1)NCC(O)c1ccc(O)cc1 (stereo not given) | -21.1% (inactive) | –
Nc1nccs1 | 4.8% (inactive) | –
NC(=S)NS(=O)(=O)c1ccc(N)cc1 | -0.417% (inactive) | –
O=C(OCc1ccccc1)c1ccc(O)cc1 | -15.5% (inactive) | –
CC1C(=O)CC2C3(C)CCC2(C(C)C(=O)O)C(=O)C13 (stereo not given) | -3.21% (inactive) | –
O=C(NNCS(=O)(=O)O)c1ccncc1 | -4.09% (inactive) | –
CC(=O)Nc1ccc(OC(C)=O)cc1 | 4.62% (inactive) | –
CC/C(=C(/CC)c1ccc(OP(=O)(O)O)cc1)c1ccc(OP(=O)(O)O)cc1 | -1.88% (inactive) | –
OC[C@H]1O[C@@](CO)(O[C@H]2O[C@H](CO)[C@@H](O)[C@H](O)[C@H]2O)[C@@H](O)[C@@H]1O | -2.48% (inactive) | –

SMILES | activity, negative = inhibition | Potency
[O-][N+](=Nc1ccccc1)c1ccccc1 | 0.411% (inactive) | –
NC(=O)[C@H]1O[C@@H](O)[C@H](O)[C@@H](O)[C@@H]1O | 3.4% (inactive) | –
CC(C)CCC[C@@H](C)[C@H]1CC[C@H]2[C@@H]3CC[C@@H]4C[C@H](O)CC[C@]4(C)[C@H]3CC[C@]12C | 1.54% (inactive) | –
ClC(Cl)Cl | 0.289% (inactive) | –
FC(F)(F)C(F)(F)C(F)(F)C(F)(F)C(F)(F)F | 1.03% (inactive) | –
CC(CC=O)CCCC(C)(C)O (stereo not given) | -7.09% (inactive) | –
CC(C)[C@H](N)C(=O)OCC(CO)OCn1cnc2c(=O)[nH]c(N)nc21 (stereo not given in full) | 0.411% (inactive) | –
CC(C)CCC[C@@H](C)[C@H]1CC[C@H]2[C@@H]3CC=C4C[C@@H](O)CC[C@]4(C)[C@H]3CC[C@]12C | 1.73% (inactive) | –
CC(C)c1ncc([N+](=O)[O-])n1C | -5.09% (inactive) | –
CCCc1ccc(C(=O)O)cc1 | 1.67% (inactive) | –
C=CC(=O)O | -0.865% (inactive) | –
COC(=O)CC[C@H](N)C(=O)O | 0.811% (inactive) | –
CN1C(=O)C[C@@H](C(=O)N[C@@H](Cc2cnc[nH]2)C(=O)N2CCC[C@H]2C(N)=O)NC1=O | -1.08% (inactive) | –
Cc1ncc(C[n+]2csc(CCOP(=O)(O)O)c2C)c(N)n1 | -1.77% (inactive) | –
O=C(O)COc1ccccc1/C=N/NC(=O)c1ccncc1 | -5.62% (inactive) | –
O=C(/C=C/c1cccc(F)c1)NC1CC1 | -4.53% (inactive) | –
CC(C)(Oc1ccc(C2CCCc3ccccc32)cc1)C(=O)O (stereo not given) | -0.123% (inactive) | –
O=C(O)[C@H]1C(=CCO)O[C@H]2CC(=O)N12 | 0.0304% (inactive) | –
CN=C1C=CC(=C(c2ccc(N(C)C)cc2)c2ccc(N(C)C)cc2)C=C1 | – | 1690 nM (active)
CO | 5.07% (inactive) | –

Each molecule was assayed on Dd2 in the same assay as above. Details: P. falciparum in erythrocytes, SYBR Green DNA, 72 h; series mostly up to 28.7 µM; activity, negative = inhibition: at the top concentration.
In short: as §1

SMILES | activity, negative = inhibition | Potency
CCCCC(CC)COS(=O)(=O)O (stereo not given) | -3.09% (inactive) | –
CC1(O)CCC(C(C)(C)O)CC1 (stereo not given) | 5.09% (inactive) | –
CCCCCCOC(=O)c1cccnc1 | 3.37% (inactive) | –
FC(F)(F)COCC(F)(F)F | -12.7% (inactive) | –
CCCCCCCCCCCC(=O)N(CCO)CCO | -7.6% (inactive) | –
O=P(O)(O)OC[C@H]1O[C@](O)(COP(=O)(O)O)[C@@H](O)[C@@H]1O | 0.453% (inactive) | –
COc1cc(S(C)=O)ccc1-c1nc2ncccc2[nH]1 (stereo not given) | -0.13% (inactive) | –
O=c1[nH]c(=O)n([C@H]2C[C@H](O)[C@@H](CO)O2)cc1/C=C/Br | 2.15% (inactive) | –
CC(=O)[C@H]1CC[C@H]2[C@@H]3C=CC4=CC(=O)CC[C@@]4(C)[C@H]3CC[C@]12C | -4.37% [at 12.8 µM] (inactive) | –
NC(N)=O | 2.76% (inactive) | –
CCC(C(=O)NC(N)=O)c1ccccc1 (stereo not given) | 0.0104% (inactive) | –
CC(CCc1ccc(O)cc1)NCC(O)c1ccc(O)cc1 (stereo not given) | 4.75% (inactive) | –
Nc1nccs1 | 1.65% (inactive) | –
NC(=S)NS(=O)(=O)c1ccc(N)cc1 | -2.21% (inactive) | –
O=C(OCc1ccccc1)c1ccc(O)cc1 | -3.78% (inactive) | –
CC1C(=O)CC2C3(C)CCC2(C(C)C(=O)O)C(=O)C13 (stereo not given) | -5.9% (inactive) | –
O=C(NNCS(=O)(=O)O)c1ccncc1 | 9.62% (inactive) | –
CC(=O)Nc1ccc(OC(C)=O)cc1 | -7.86% (inactive) | –
CC/C(=C(/CC)c1ccc(OP(=O)(O)O)cc1)c1ccc(OP(=O)(O)O)cc1 | 0.296% (inactive) | –
OC[C@H]1O[C@@](CO)(O[C@H]2O[C@H](CO)[C@@H](O)[C@H](O)[C@H]2O)[C@@H](O)[C@@H]1O | 2.3% (inactive) | –

SMILES | activity, negative = inhibition | Potency
[O-][N+](=Nc1ccccc1)c1ccccc1 | 15.5% (inactive) | –
NC(=O)[C@H]1O[C@@H](O)[C@H](O)[C@@H](O)[C@@H]1O | -5.71% (inactive) | –
CC(C)CCC[C@@H](C)[C@H]1CC[C@H]2[C@@H]3CC[C@@H]4C[C@H](O)CC[C@]4(C)[C@H]3CC[C@]12C | -5.25% (inactive) | –
ClC(Cl)Cl | 13.4% (inactive) | –
FC(F)(F)C(F)(F)C(F)(F)C(F)(F)C(F)(F)F | -4.04% (inactive) | –
CC(CC=O)CCCC(C)(C)O (stereo not given) | -10.4% (inactive) | –
CC(C)[C@H](N)C(=O)OCC(CO)OCn1cnc2c(=O)[nH]c(N)nc21 (stereo not given in full) | -12.2% (inactive) | –
CC(C)CCC[C@@H](C)[C@H]1CC[C@H]2[C@@H]3CC=C4C[C@@H](O)CC[C@]4(C)[C@H]3CC[C@]12C | 10.9% (inactive) | –
CC(C)c1ncc([N+](=O)[O-])n1C | 0.585% (inactive) | –
CCCc1ccc(C(=O)O)cc1 | 1.6% (inactive) | –
C=CC(=O)O | 1.92% (inactive) | –
COC(=O)CC[C@H](N)C(=O)O | -11.8% (inactive) | –
CN1C(=O)C[C@@H](C(=O)N[C@@H](Cc2cnc[nH]2)C(=O)N2CCC[C@H]2C(N)=O)NC1=O | 2.43% (inactive) | –
Cc1ncc(C[n+]2csc(CCOP(=O)(O)O)c2C)c(N)n1 | -12.4% (inactive) | –
O=C(O)COc1ccccc1/C=N/NC(=O)c1ccncc1 | -9.82% (inactive) | –
O=C(/C=C/c1cccc(F)c1)NC1CC1 | 6.04% (inactive) | –
CC(C)(Oc1ccc(C2CCCc3ccccc32)cc1)C(=O)O (stereo not given) | -0.139% (inactive) | –
O=C(O)[C@H]1C(=CCO)O[C@H]2CC(=O)N12 | 7.44% (inactive) | –
CN=C1C=CC(=C(c2ccc(N(C)C)cc2)c2ccc(N(C)C)cc2)C=C1 | – | 282 nM (active)
CO | 5.84% (inactive) | –
